Compounds without any hit were thinned out: in the full panel of roughly 79,000, 15% have a hit. A number with no mark means an inactive call. Active and inactive are the calls of the source. Cut-off read from the data, not from the text of the source: active = growth inhibition above about 70%; inactive = the rest.
Experiment: NCI Yeast Anticancer Drug Screen. Data for the cln2 rad14 strain (AID 165);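 note: 0% = growth equal to vehicle treated cultures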
Details: S. cerevisiae cln2 rad14 strain, at 50.0 µM (retest, dose inferred, filed as 5.0), stronger effect = higher value
Method in brief: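 Growth of compound-exposed yeast (cln2 rad14 genotype) measured and expressed as inhibition relative to vehicle.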

Structure (SMILES)	growth inhibition
COC(=O)c1ccc(NN)cc1	42%
O=[N+]([O-])c1ccc(-c2nc3c(o2)CCC3)cc1	-62%
Cc1ccc(S(=O)(=O)N/N=C(\C=C\c2ccccc2)c2ccccc2)cc1	16%
[N-]=[N+]=NC1=CC(=O)c2cccc3cccc1c23	98% (active)
CCOc1ccc2nc3cc(Cl)ccc3[n+](C)c2c1	74% (active)
Cc1ccc(C(c2ccc(N(C)C)cc2)c2ccc(N(C)C)cc2)cc1	69%
O=[N+]([O-])c1ccc2c(c1)[n+]([O-])c1[nH]c3ccccc3c1[n+]2[O-] (tested in a mixture with another compound)	85% (active)
C/C(=N\NC(=S)N1CCCCCC1)c1cccc2cccnc12	2%
CC(C)c1cc(O)c(C(C)(C)C)cc1Cl	45%
CN(C)c1ccc(/C=C(/NC(=O)c2ccccc2)c2nc3ccc(Cl)cc3[nH]2)cc1	16%
CC(C)(C)c1ccc2c(c1)C(O)(c1ccccc1)C1OC1(C(C)(C)C)C2=O (stereo not given)	87% (active)
CCCCCCCCCCCCOP(=O)(N1CC1(C)C)N1CC1(C)C (stereo not given)	72% (active)
Cc1ccc(C(=O)CC(N)C(=O)O)cc1 (stereo not given)	1%
COC(=O)CCC(=O)NCCc1ccc2c([nH]c3ccccc32)c1C	-7%
Nc1ccc(C(=O)N/C(=C\C=C\c2ccco2)c2nc3c4c(ccc3[nH]2)C(=O)c2ccccc2C4=O)cc1	9%
Oc1ccc(CCCCCc2ccc(O)cc2)cc1	99% (active)
O=C(O)C1C(C(=O)O)C2C(=O)C=CC1N2Cc1ccccc1 (stereo not given)	31%
CC1(C)CC(=O)C(c2ccccc2[N+](=O)[O-])=C(O)C1	24%
ON(Cc1ccccc1)C(=S)c1ccccc1	92% (active)
CCCCC(O)(c1ccc2nc(NC(=O)OC)[nH]c2c1)c1cccs1 (stereo not given)	10%

Structure (SMILES)	growth inhibition
O=C(O)CC/C(=N\Nc1ccccc1)C(=O)O	98% (active)
CC(C)(c1ccc(OC#N)cc1)c1ccc(OC#N)cc1	88% (active)
C=CC(C)(CCC=C(C)C)OC(=O)Nc1ccccc1 (stereo not given)	6%
Cc1ccc(Cc2nc(=S)[nH][nH]2)cc1	1%
Cc1c(Cl)c(S(N)(=O)=O)cc2c1NC=NS2(=O)=O	9%
O=C(c1cccnc1)N(C1CCCCC1)C1CCCCC1	9%
COc1cc(NCC(C)(O)CN2CCC(C)CC2C)c2ncccc2c1 (stereo not given)	52%
O=C1C=CC(=Nc2cccc3c2-c2ccccc2C3)O1	99% (active)
CC(O)c1c2c(cc3c1CC1(C3)Cc3cc4c(c(C(C)O)c3C1)CCC4)CCC2 (stereo not given)	97% (active)
CCCCCCCCCCCCCCCC[N+](C)(C)CCl	99% (active)
CCCCC(CC)CNc1ncnc2c1cnn2C (stereo not given)	89% (active)
O=C1NN(C2=NNC3(C(=O)N2)c2ccccc2-c2ccccc23)C(c2ccccc2)=N/C1=C/c1ccc(Cl)cc1	3%
CCCCc1ccc2nccc(N/N=C/c3ccc(OC)c4ccccc34)c2c1	73% (active)
CC(C)(C[NH-])C[NH-].[Cl][Pt+2]([Cl])([Cl])[Cl]	99% (active)
O=C(O)C1(Cc2ccc3c(c2)CCC3)Cc2ccccc2C1	5%
CCN(CC)C(C)(C)C(=O)/C=C/c1ccc(Cl)cc1	26%
CCc1ccccc1NC(=O)C(=O)C(C#N)c1c(Cl)cccc1Cl (stereo not given)	4%
COc1c(OC)c(C2(O)C(=O)N(C)c3ccccc32)c(OC)c(OC)c1C1(O)C(=O)N(C)c2ccccc21 (stereo not given)	-2%
Nc1ccc2ccccc2c1N=Cc1ccccc1[N+](=O)[O-]	54%
O=[N+]([O-])C1=Cc2cc(Cl)ccc2OC1c1cccc2ccccc12 (stereo not given)	80% (active)
